Records with an inconclusive call do not appear. Activity calls are given as the source filed them. Calls come from the whole dose curve; as a rule, active = well fitted activation curve with a large enough effect; inconclusive = small, poorly fitted or top-dose-only effect; inactive = flat fitted curve, though single readings scatter. Where a SMILES comes first, the peptide text is derived from it. The star is where a group is joined. βNA = c1ccc2cc(N*)ccc2c1; Cbz = O=C(OCc1ccccc1)*; CH2F = FC*
Assay: Primary redox qHTS assay for identification of artifact compounds. (AID 1845223)
Conditions: Amplex Red/HRP redox cycling with DTT, fluorescence; series mostly up to 53.8 µM; redox activity (% of DA3003): at the top concentration
Source text: PI: Alexander Tropsha Ph.D.
UNC Eshelman School of Pharmacy
University of North Carolina, Chapel Hill, North Carolina
Hits from high-throughput screening (HTS) of chemical libraries are often false positives due to their interference with the assay detection technology. In response to this problem, we generated the largest publicly available library of chemical liabilities and developed a free webtool to predict HTS artifacts, both of which are described herein. More specifically, we generated, curated, and integrated HTS datasets for thiol reactivity, redox activity, and luciferase (firefly and nano) activity. Using these curated datasets, we developed and validated several Quantitative Structure-Interference Relationship (QSIR) models to predict nuisance behavior. […] These models were employed for virtual profiling of the National Center for Advancing Translational Science's (NCATS) in-house library, and 256 compounds for each assay were selected for the experimental validation of nuisance behavior. The BA for these external predictions ranged from 58 to 78% for compounds within the applicability domains of the models. […] The models developed in this study, along with aggregation models previously developed by our group (SCAM Detective) were implemented in "Liability Predictor," an online tool which may be used as part of chemical library design or for triaging HTS hits. Both the models and the curated datasets are publicly available at https://liability.mml.unc.edu/.
SEQUENCE No. (e.g., 1, 2, 3, etc.); […] (e.g., Cells, Incubation, Reagent, etc.); VALUE; DESCRIPTION.
1; Reagent; 3 uL; Amplex Red and HRP mixture.
2; Compounds and control; 16 nL; Kalypsis pin tool (Wako USA) equipped with a 1536-well pin head. […]
6; Detection; Fluorescence, ViewLux microplate reader, 525 nm excitation, 598 nm emission.
NOTES (numbers refer to Sequence numbers above)
1. 3 uL of a mixture containing Amplex Red (25 uM final concentration) and horseradish peroxidase (HRP; 250 mU/mL final concentration) in assay buffer (HBSS) was dispensed into all wells of a 1536-well assay plate (solid-bottom black plate; Greiner Bio One, Monroe, NC).
2. A Wako Pin-tool (Wako Automation, Richmond, VA) was used to transfer 16 nL of compounds (consisting of 7-plates in qHTS format, final concentration range 18.3 nM to 114 uM) or control DA3003 (final concentration range 1.22 nM to 40 uM).
3. 15 min. incubation at room temperature protected from light.
4. 1 uL of DTT (prepared fresh; final concentration 250 uM) was dispensed for a final assay volume of 4 uL.
5. Plates were centrifuged (121xg, 15 seconds) and incubated for 30 minutes at room temperature protected from light.
6. Samples were read for fluorescence (Ex/Em = 525(20)/598(25) nm) on a ViewLux CCD imager (PerkinElmer). Data were normalized to DMSO (0% activity) and DA3003 (10 uM final concentration; 100% activity) and the resulting percent inhibition data were fitted to a 4-parameter Hill equation using NCATS in-house software.

Row | Structure (SMILES) | redox activity (% of DA3003)
1 | COC(=O)CC[C@H](NC(=O)[C@H](CC(C)C)NC(=O)OCc1ccccc1)C(=O)N[C@@H](Cc1cnc[nH]1)C(=O)N[C@@H](CC(=O)OC)C(=O)CF (Cbz-LE(OMe)HD(OMe)-CH2F) | -3.22% [at 11.5 µM] (inactive)
2 | Cc1ccc2[nH]c(=O)c(C3=NN(C(=O)CCC(=O)O)C(c4ccc(Br)cc4)C3)c(-c3ccccc3)c2c1 (stereo not given) | -1.55% (inactive)
3 | Cc1cn2cc(CC(=O)N3CCC4(CC3)CN(Cc3ccc(-n5nccn5)cc3Cl)C4)nc2s1 | -1.02% (inactive)
4 | CC1C2=CC(=O)OC2(O)CC2C1C(OC(=O)c1ccccc1)C(OC(=O)c1ccccc1)C1(O)C2(C)CCC(O)C1(C)C(=O)O (stereo not given) | -13.1% [at 25.6 µM] (inactive)
5 | C/C1=C\CC(C)(C)/C=C/C/C(C(=O)O)=C/CC1 | 8.1% (inactive)
6 | CC1=CC(=O)CC(C)(C)C1/C=C/C(C)OC1OC(COC2OCC(O)C(O)C2O)C(O)C(O)C1O (stereo not given) | -2.34% [at 25.6 µM] (inactive)
7 | C[C@@H]1O[C@@H](O[C@H]2[C@H](OC(=O)[C@]34CCC(C)(C)C[C@H]3C3=CCC5[C@@]6(C)CC[C@H](O[C@@H]7O[C@H](CO[C@@H]8OC[C@H](O)[C@H](O)[C@H]8O[C@@H]8OC[C@@H](O)[C@H](O)[C@H]8O)[C@@H](O)[C@H](O)[C@H]7O)C(C)(C)C6CC[C@@]5(C)[C@]3(C)C[C@H]4O)O[C@H](CO)[C@@H](O)[C@@H]2O)[C@H](O[C@@H]2O[C@H](CO)[C@@H](O)[C@H](O)[C@H]2O)[C@H](O)[C@H]1O[C@@H]1OC[C@@H](O)[C@H](O[C@@H]2OC[C@@H](O)[C@H](O)[C@H]2O)[C@H]1O (stereo not given in full) | 13.7% [at 6.41 µM] (inactive)
8 | CC(=O)/C=C/C1C(C)CC(O[C@@H]2O[C@H](CO)[C@@H](O)[C@H](O)[C@H]2O)CC1(C)C (stereo not given in full) | -6.44% (inactive)
9 | C=C1C(=O)OC2CC(COC(=O)C(C)C)=C(C(C)CCCOC(C)=O)[C@@H](OC(C)=O)C12 (stereo not given in full) | 6.31% [at 25.6 µM] (inactive)
10 | CC(C)CC(NC(=O)OCc1ccccc1)C(=O)NC(CC(C)C)C(=O)NC(CCC(=O)O)C(=O)Nc1ccc2ccccc2c1 (stereo not drawn) (Cbz-Leu-Leu-Glu-βNA; configuration not given here) | 6.14% (inactive)
11 | OC[C@@]1(O)CO[C@H](OC[C@H]2O[C@@H](OCCc3ccccc3)[C@H](O)[C@@H](O)[C@@H]2O)[C@@H]1O | -0.884% [at 25.6 µM] (inactive)
12 | C[C@@H]1C(=O)O[C@H]2[C@H]1CC[C@@]1(C)C(=O)C=C[C@@](C)(O)[C@H]21 | -11.1% (inactive)
13 | COc1cc(Nc2nc3ccccc3nc2NS(=O)(=O)c2cccc(NC(=O)c3ccc(C)c(OC)c3)c2)cc(OC)c1 | 1.47% (inactive)
14 | C[C@@H](NC(=O)c1cc(C(=O)N[C@@H](Cc2ccccc2)[C@H](O)CNC2CC2)cc(N(C)S(C)(=O)=O)c1)c1ccccc1 | 17.1% (inactive)
15 | CC(C)c1c(NC(=O)Nc2ccc(Cl)cc2)c(=O)n(-c2ccccc2)n1C | -6.41% (inactive)
16 | COc1c(C)c(OCC=C(C)C)cc2c1COC2=O | 5.82% (inactive)
17 | O=C(Cn1c2ccccc2c2nc3n(c(=O)c21)CCS3)N1CCCC1 | -1.81% (inactive)
18 | CCC(C)C(=O)O[C@H]1[C@@H](O[C@H]2O[C@H](CO)[C@@H](O)[C@H](O)[C@H]2O)O[C@H](CO)[C@@H](O)[C@@H]1O (stereo not given in full) | -7.06% [at 25.6 µM] (inactive)
19 | C[C@]12CCC[C@](C)(C(=O)O)C1CCC13CC(CO)C(CCC12)C3 (stereo not given in full) | -7.42% (inactive)
20 | CC(C)(CC(=O)N1CCCC1)NCC(=O)N1C[C@@H](F)C[C@H]1C#N | -3.49% (inactive)

Row | Structure (SMILES) | redox activity (% of DA3003)
21 | COc1cc(/C=C/C(=O)O[C@@H]2C[C@](O)(C(=O)O)C[C@@H](O)[C@H]2O)ccc1O | -1.24% (inactive)
22 | N#Cc1cccc(-c2c[nH]c3ncnc(N4CCOCC4)c23)c1 | -9.76% (inactive)
23 | CCC(C)C(=O)OC[C@H]1O[C@H](O[C@H]2O[C@H](CO)[C@@H](O)[C@H](O)[C@H]2O)[C@H](O)[C@@H](O)[C@@H]1O (stereo not given in full) | -14.9% [at 25.6 µM] (inactive)
24 | O=C(OCC1=C[C@@H](O)[C@@H]2C=CO[C@@H](O[C@@H]3O[C@H](CO)[C@@H](O)[C@H](O)[C@H]3O)[C@H]12)c1ccc(O)cc1 | -11.3% [at 25.6 µM] (inactive)
25 | C=CCC1=C[C@]2(OC)[C@H](C)[C@@H](c3ccc(OC)c(OC)c3)O[C@]2(OC)CC1=O | 7.07% (inactive)
26 | O=C(Nc1ccn(Cc2c(F)cccc2C(F)(F)F)n1)c1c(F)cccc1F | -0.702% [at 11.5 µM] (inactive)
27 | CC(=O)Nc1cccc2c1c(Sc1ccc(Cl)cc1)c(C)n2CC(=O)O | 5.53% (inactive)
28 | CC1C(=O)OCC2=CC[N+]3([O-])CCC(OC(=O)C(C)(O)C1(C)O)C23 (stereo not given) | -10.6% (inactive)
29 | CC(=O)OCC1OC(OC2COC(OC3COC(OC4C(OC5C(CO)OC(OC6CCC7(C)C(CCC8(C)C7CC=C7C9CC(C)(C)CCC9(C(=O)OC9OC(CO)C(O)C(O)C9OC9OCC(OC%10OCC(O)(CO)C%10O)C(O)C9O)C(O)CC78C)C6(C)C)C(O)C5O)OCC(O)C4O)C(O)C3O)C(O)C2O)C(OC(=O)/C=C/c2ccccc2)C(O)C1OC(C)=O (stereo not given) | -4.05% [at 6.41 µM] (inactive)
30 | COC(=O)[C@]1(C)CCC[C@@]2(C)C(=O)CC[C@H]3C(=O)C=C(CC[C@@H]21)C3O (stereo not given in full) | -9.64% (inactive)
31 | COc1cc(O)cc(C)c1C(=O)OC1C(CO)OC(n2ccc(=O)[nH]c2=O)C1OC(C)=O (stereo not given) | -11.6% [at 25.6 µM] (inactive)
32 | CC(=O)OCC1OC(O[C@H]2CC[C@]34C[C@]35CC(O)[C@]3(C)[C@@H]([C@H](C)CC/C=C(\C)C(=O)O)C(O)C[C@@]3(C)C5CC[C@H]4C2(C)C)C(O)C(O)C1OC1OCC(O)C(O)C1O (stereo not given in full) | -5.4% [at 11.5 µM] (inactive)
33 | CC1=C2C3OC(=O)C(C)C3(O)CCC2(C)CCC1 (stereo not given) | -0.558% (inactive)
34 | COC(=O)c1c(CC=C(C)C)c(OC2OC(CO)C(O)C(O)C2O)c2ccccc2c1OC1OC(CO)C(O)C(O)C1O (stereo not given) | -16.8% [at 25.6 µM] (inactive)
35 | NC1Nc2ccccc2C1(N)CC1NC(=O)C(Cc2ccccc2)NC(=O)C(Cc2ccccc2)NC1=O (stereo not given) | 10.6% [at 25.6 µM] (inactive)
36 | Cc1c(O)cc2c(c1O)COC1(O)CCCOC21 (stereo not given) | 11.6% (inactive)
37 | CC(=O)O[C@@H]1[C@H](OC(C)=O)C[C@@]2(C)C(CC[C@@H](C)[C@]23Cc2c(O)cc4c(c2O3)CN([C@@H](CCC(=O)O)C(=O)O)C4=O)C1(C)C (stereo not given in full) | 19.5% [at 25.6 µM] (inactive)
38 | N=C(N)c1ccc2nc(-c3cc(CC(=O)NC(CC(=O)O)C(=O)O)cc(-c4cc(S(N)(=O)=O)ccc4O)c3O)[nH]c2c1 (stereo not given) | -4.3% (inactive)
39 | C=C1CC23CC(=O)C4C(CO)(CO)CCCC4(C)C2CCC1C3 (stereo not given) | 7.69% (inactive)
40 | CC1=CC(=O)CC(C)(C)[C@@]1(O)/C=C/C(C)O[C@@H]1O[C@H](CO)[C@@H](O)[C@H](O)[C@H]1O (stereo not given in full) | -17.7% [at 25.6 µM] (inactive)

Reference: PubChem BioAssay (NCATS)
